For part of these data: Entries with a potency or affinity are not part of this list. The source made the active and inactive calls.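 How the source made its calls, unless noted: active means earlier screen potentiator hit that boosts the TRPC4 ion channel at some dose, with a dose response; inactive means no potentiation, no dose response, or not a prior hit.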
Experiments:
[1] = test system: TRPC4 beta (transient receptor potential cation channel C4), mouse; assay: activators of mouse TRPC4 channel, confirmation, cell-based, Fluo4 calcium, HEK293 TRPC4beta/mu-opioid, duplicates, 10 µM (AID 2426;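 active means fluorescence ratio normalized to control raised more than 50% in primary screen plus both repeat runs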); conditions: Fluo4 calcium fluorescence, at 10 µM; stronger effect = higher value
[2] = test system: transient receptor potential cation channel C4 beta (TRPC4), mouse; assay: activators of mouse TRPC4 channel, confirmation, cell-based, second round, Fluo4, HEK293 TRPC4beta/mu-opioid, 1 µM (AID 2461;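 active means primary screen active and over 50% activation in each of two duplicate runs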); conditions: Fluo4 calcium fluorescence, at 1 µM; stronger effect = higher value
[3] = test system: TRPC4 (transient receptor potential cation channel C4 beta), mouse; assay: positive allosteric modulators of mouse TRPC4, confirmation, cell-based, second round, Fluo-4, HEK293 TRPC4beta/mu-opioid, 1 µM (AID 2554;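 active means primary screen hit whose fluorescence ratio, in both repeats, exceeds the weak agonist control mean by 3 SD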); conditions: DAMGO EC20, Fluo-4 calcium flux, at 1 µM; stronger effect = higher value
[4] = test system: TRPC4 beta (transient receptor potential cation channel C4), mouse; assay: positive allosteric modulators of mouse TRPC4, confirmation, cell-based, Fluo-4, HEK293 TRPC4beta/mu-opioid (AID 2555;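 active means primary screen hit whose calcium fluorescence ratio, in both repeats, exceeds the weak agonist control mean by 3 SD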); conditions: DAMGO EC20, Fluo-4 calcium flux, at 10 µM; stronger effect = higher value
[5] = target: Short transient receptor potential channel 4 (Mus musculus) (UniProt Q9QUQ5); assay: inhibitors of mouse TRPC4 channel, confirmation, cell-based, Fluo4, HEK293 TRPC4beta/mu-opioid (AID 2636;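 active means calcium signal cut by more than 3 SD below the full-agonist control yet still positive, in both repeats and the earlier primary screen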); conditions: DAMGO, Fluo4 calcium flux, at 10 µM; stronger effect = higher value
[6] = target: Short transient receptor potential channel 4 (Mus musculus) (UniProt Q9QUQ5); assay: inhibitors of mouse TRPC4 channel, confirmation, cell-based, second round, Fluo4, HEK293 TRPC4beta/mu-opioid, 1 µM (AID 2637;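 active means calcium signal ratio cut to more than 3 SD under the fully stimulated control mean yet still positive, in both repeats and the primary screen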;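 on inhibition: percent of integrated ratio relative to wells lacking test compound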); conditions: Fluo4 calcium flux, DAMGO, at 1 µM; stronger effect = higher value
[7] = target: Short transient receptor potential channel 4 (Mus musculus) (UniProt Q9QUQ5); assay: mouse TRPC4 channel activators, dose response, cell-based, HEK293 TRPC4/mu-opioid, Fluo-4 calcium (AID 434937;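 active means primary screen activator hit with a dose response curve and TRPC4 channel activation at any tested dose; inactive means no activation, no dose response, or not a primary hit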)
[8] = target: Short transient receptor potential channel 4 (Mus musculus) (UniProt Q9QUQ5); assay: TRPC4 positive allosteric modulators, dose response, cell-based, HEK293 TRPC4/mu-opioid, Fluo-4 calcium, EC20 DAMGO (AID 434941);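 further: calcium entry triggered by an EC20 dose of DAMGO at the co-expressed mu-opioid receptor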
[9] = target: Short transient receptor potential channel 6 (Mus musculus) (UniProt Q61143); assay: inhibition of mouse TRPC6 channel, confirmation, selectivity assay for TRPC4 inhibitor project, cell-based, HEK293, membrane potential dye, duplicate (AID 434948;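 active means active in primary screen and both duplicates, each dropping signal beyond three positive-control SD with fluorescence still positive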); conditions: HEK293 TRPC6, membrane potential dye fluorescence, at 10 µM, stimulated with maximal-effect acetylcholine; stronger effect = higher value
[10] = target: Short transient receptor potential channel 6 (Mus musculus) (UniProt Q61143); assay: activation of mouse TRPC6 channel, confirmation, selectivity assay for TRPC4 activator project, cell-based, HEK293, membrane potential dye, duplicate (AID 434950;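 active means membrane potential signal rise above negative control mean plus 3 SD in both duplicates, also active in the earlier TRPC4 screen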); conditions: HEK293 TRPC6, membrane potential fluorescence, at 10 µM; stronger effect = higher value
[11] = target: Short transient receptor potential channel 6 (Mus musculus) (UniProt Q61143); assay: TRPC6 potentiation by TRPC4 potentiator hits, confirmation, selectivity assay for TRPC4 potentiator project, HEK293 cells, membrane potential dye, duplicate (AID 434952;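 active means compound raising the membrane signal above positive-control mean plus 3 SD in both repeats, and a primary screen hit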); conditions: HEK293 TRPC6, membrane potential dye fluorescence, at 10 µM, maximal acetylcholine added after compound; stronger effect = higher value
[12] = target: Short transient receptor potential channel 4 (Mus musculus) (UniProt Q9QUQ5); assay: calcium flux activators in TRPC4/5HT1a cells, counter-screen for TRPC4 activator project, cell-based, second counter screen, HEK293 TRPC4/5HT1a, Fluo-4 (AID 434977;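 active means calcium signal rise above buffer-control mean plus 5 SD in both duplicates, and also a hit in the primary screen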); conditions: Fluo-4 calcium flux, at 10 µM; stronger effect = higher value
[13] = calcium flux inhibitors in TRPC4/5HT1a cells, confirmation, counter-screen for TRPC4 inhibitor project, cell-based, second counter screen, HEK293 TRPC4/5HT1a, Fluo-4 (AID 434978;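 active means primary screen active whose calcium signal fell more than 3 SD beyond the full-serotonin control mean in both duplicate plates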;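 on outcome: serotonin given first at submaximal then at maximal dose after compound preincubation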); conditions: Fluo-4 calcium flux, at 10 µM, serotonin added to trigger calcium flux; stronger effect = higher value
[14] = test system: TRPC4 (mouse), co-expressed with 5HT1a in HEK293; assay: calcium flux potentiators in TRPC4/5HT1a cells, confirmation, counter-screen for TRPC4 potentiator project, cell-based, second counter screen, HEK293 TRPC4/5HT1a, Fluo-4 (AID 434979;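 active means signal rise over 3 SD above mean of control wells given weak agonist, in both repeats and first screen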); conditions: Fluo-4 calcium flux, at 10 µM, serotonin added at its EC20 dose; stronger effect = higher value
[15] = calcium flux activation in mu-opioid HEK293 cells, confirmation, counter-screen for TRPC4 activator project, cell-based, HEK293 mu-opioid receptor line (AID 449723;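 active means hit in primary screen, with calcium signal over 5 SD above buffer well mean in both duplicates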;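 further: counter screen cells carry the mu-opioid receptor alone and lack TRPC4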); conditions: Fluo-4 calcium fluorescence, at 10 µM; stronger effect = higher value
[16] = calcium flux enhancement in mu-opioid HEK293 cells, confirmation, counter-screen for TRPC4 allosteric potentiator project, cell-based, HEK293 mu-opioid receptor line (AID 449724;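 active means calcium signal rise more than 3 SD above the low-dose agonist control mean, in both duplicate plates and the primary screen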); conditions: Fluo-4 calcium flux, at 10 µM, compound added before EC20 DAMGO stimulus; stronger effect = higher value

Short transient receptor potential channel 4 (Mus musculus), sequence (Q9QUQ5 whole entry, looked up): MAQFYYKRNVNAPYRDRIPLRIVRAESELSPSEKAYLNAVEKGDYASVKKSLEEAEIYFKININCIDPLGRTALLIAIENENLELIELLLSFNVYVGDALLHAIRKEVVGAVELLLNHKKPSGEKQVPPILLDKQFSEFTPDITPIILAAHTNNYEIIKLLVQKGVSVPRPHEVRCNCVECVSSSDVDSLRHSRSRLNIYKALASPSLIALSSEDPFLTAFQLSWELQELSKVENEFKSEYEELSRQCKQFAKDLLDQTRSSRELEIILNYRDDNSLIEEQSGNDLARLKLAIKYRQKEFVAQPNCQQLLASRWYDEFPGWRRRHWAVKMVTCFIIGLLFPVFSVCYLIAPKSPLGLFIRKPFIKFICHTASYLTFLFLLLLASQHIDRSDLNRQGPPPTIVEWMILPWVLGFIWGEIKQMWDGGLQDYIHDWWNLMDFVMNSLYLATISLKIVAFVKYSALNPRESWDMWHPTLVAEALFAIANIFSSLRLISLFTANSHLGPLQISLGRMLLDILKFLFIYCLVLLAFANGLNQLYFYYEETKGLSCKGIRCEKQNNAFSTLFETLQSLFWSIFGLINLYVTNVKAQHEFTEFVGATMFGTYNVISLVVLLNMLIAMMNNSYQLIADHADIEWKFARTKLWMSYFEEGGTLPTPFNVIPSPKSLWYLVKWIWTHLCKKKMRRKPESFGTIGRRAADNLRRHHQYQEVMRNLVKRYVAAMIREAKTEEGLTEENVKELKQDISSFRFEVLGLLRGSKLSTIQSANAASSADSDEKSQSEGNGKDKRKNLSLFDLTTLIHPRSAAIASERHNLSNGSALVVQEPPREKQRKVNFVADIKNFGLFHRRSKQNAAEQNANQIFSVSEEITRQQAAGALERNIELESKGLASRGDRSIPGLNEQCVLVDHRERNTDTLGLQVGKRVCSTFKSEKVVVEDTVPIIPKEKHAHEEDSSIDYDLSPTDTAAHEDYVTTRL
Short transient receptor potential channel 6 (Mus musculus), sequence (Q61143 whole entry, looked up): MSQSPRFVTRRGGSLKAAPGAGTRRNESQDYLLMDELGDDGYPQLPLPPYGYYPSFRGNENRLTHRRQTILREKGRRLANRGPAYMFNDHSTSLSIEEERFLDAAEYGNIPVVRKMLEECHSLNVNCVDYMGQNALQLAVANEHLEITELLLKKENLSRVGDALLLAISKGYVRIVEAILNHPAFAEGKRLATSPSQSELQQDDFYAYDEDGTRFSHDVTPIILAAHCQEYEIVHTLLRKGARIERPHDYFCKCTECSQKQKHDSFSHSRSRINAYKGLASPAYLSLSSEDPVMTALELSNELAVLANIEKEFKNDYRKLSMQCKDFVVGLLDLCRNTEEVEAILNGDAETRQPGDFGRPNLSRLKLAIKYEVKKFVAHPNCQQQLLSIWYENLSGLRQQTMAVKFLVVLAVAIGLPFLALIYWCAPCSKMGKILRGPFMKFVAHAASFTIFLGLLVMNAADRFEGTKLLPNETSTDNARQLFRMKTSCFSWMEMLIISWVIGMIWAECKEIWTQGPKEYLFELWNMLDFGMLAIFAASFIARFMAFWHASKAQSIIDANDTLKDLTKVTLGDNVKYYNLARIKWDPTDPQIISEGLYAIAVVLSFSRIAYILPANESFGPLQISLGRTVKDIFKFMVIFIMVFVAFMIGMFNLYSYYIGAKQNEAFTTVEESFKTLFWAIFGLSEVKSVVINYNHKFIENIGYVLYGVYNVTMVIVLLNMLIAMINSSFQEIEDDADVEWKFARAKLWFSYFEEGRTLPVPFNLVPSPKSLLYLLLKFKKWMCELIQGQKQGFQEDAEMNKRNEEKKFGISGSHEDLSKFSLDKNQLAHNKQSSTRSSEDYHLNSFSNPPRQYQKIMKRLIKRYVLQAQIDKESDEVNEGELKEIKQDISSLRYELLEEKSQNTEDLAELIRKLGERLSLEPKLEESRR

| SMILES | outcome [1] | outcome [2] | outcome [3] | outcome [4] | outcome [5] | outcome [6] | outcome [7] | outcome [8] | outcome [9] | outcome [10] | outcome [11] | outcome [12] | inhibition [13] | outcome [14] | outcome [15] | outcome [16] | inhibition [5] | inhibition [6] | outcome [13] | inhibition [9] |
| --- | --- | --- | --- | --- | --- | --- | --- | --- | --- | --- | --- | --- | --- | --- | --- | --- | --- | --- | --- | --- |
| CCOC(=O)C1CCN(CC(O)COc2ccc(C(C)(C)C)cc2)CC1 (stereo not given) | inactive | inactive | inactive | inactive | inactive | inactive | inactive | inactive | inactive | inactive | inactive | inactive | 41.5% (active) | inactive | inactive | inactive |  |  |  |  |
| Cc1ccn2c(CNCCCn3cccn3)c(C(=O)N3CCCCCC3)nc2c1 | inactive | inactive | inactive | inactive |  |  | inactive | inactive | inactive | inactive | inactive | inactive |  | inactive | inactive | inactive | 78% (active) | 47% (active) | inactive |  |
| COc1ccc(OC)c(Nc2cc(C)nc3ccc(C)cc23)c1 | inactive | inactive | inactive | inactive |  | inactive | inactive | inactive |  | inactive | inactive | inactive |  | inactive | inactive | inactive | 38% (active) |  | inactive | 41% (active) |
| CC(C)c1nc(CNC(=O)CC2C(=O)NCCN2Cc2ccc(F)cc2Cl)cs1 (stereo not given) | inactive | inactive | inactive | inactive |  | inactive | inactive | inactive | inactive | inactive | inactive | inactive |  | inactive | inactive | inactive | 92% (active) |  | inactive |  |
| CC(C)NC(=S)N1CCN(C/C=C/c2ccccc2)CC1 | inactive | inactive | inactive | inactive |  | inactive | inactive | inactive | inactive | inactive | inactive | inactive |  | inactive | inactive | inactive | 71% (active) |  | inactive |  |
| COc1ccc(CN(C(=O)c2snc(C(N)=O)c2N)C(CC(C)C)C(=O)NC2CCCCC2)cc1 (stereo not given) | inactive | inactive | inactive | inactive |  | inactive | inactive | inactive | inactive | inactive | inactive | inactive | 30.8% (active) | inactive | inactive | inactive | 82% (active) |  |  |  |
| CCOC(=O)C1(CCOc2ccccc2)CCN(Cc2cccs2)CC1 | inactive | inactive | inactive | inactive |  | inactive | inactive | inactive | inactive | inactive | inactive | inactive |  | inactive | inactive | inactive | 80% (active) |  | inactive |  |
| CC(=O)Nc1ccc(S(=O)(=O)NC2=C(N3CCN(Cc4ccccc4)CC3)C(=O)c3ccccc3C2=O)cc1 | inactive | inactive | inactive | inactive |  |  | inactive | inactive |  | inactive | inactive | inactive |  | inactive | inactive | inactive | 72% (active) | 40% (active) | inactive | 30% (active) |
| Cc1ccc(O)c(Sc2cc(C)ccc2O)c1 | inactive | inactive | inactive | inactive |  | inactive | inactive | inactive |  | inactive | inactive | inactive | 13.7% (active) | inactive | inactive | inactive | 97% (active) |  |  | 44.5% (active) |
| COc1ccc2c(c1)C=C(CN1CCC(CO)(CCc3ccccc3)CC1)CO2 | inactive | inactive | inactive | inactive |  | inactive | inactive | inactive | inactive | inactive | inactive | inactive | 35.7% (active) | inactive | inactive | inactive | 102% (active) |  |  |  |
| Cc1ccc(OCC(COCc2ccccc2)NC(C)C)cc1 (stereo not given) | inactive | inactive | inactive | inactive |  | inactive | inactive | inactive |  | inactive | inactive | inactive | 42.1% (active) | inactive | inactive | inactive | 85% (active) |  |  | 5% (active) |
| Cc1ccc(C[n+]2cc(-c3ccc(Cl)cc3)n3c2CCC3)cc1 | inactive | inactive | inactive | inactive |  |  | inactive | inactive | inactive | inactive | inactive | inactive | 41.9% (active) | inactive | inactive | inactive | 73% (active) | 64% (active) |  |  |
| COCCCNc1cc(C)nc2ccccc12 | inactive | inactive | inactive | inactive |  | inactive | inactive | inactive |  | inactive | inactive | inactive |  | inactive | inactive | inactive | 94% (active) |  | inactive | 50.5% (active) |
| NC(=O)c1nsc(C(=O)N(Cc2ccccc2Cl)C(C(=O)NCC2CCCO2)c2ccc(O)cc2)c1N (stereo not given) | inactive | inactive | inactive | inactive |  | inactive | inactive | inactive | inactive | inactive | inactive | inactive | 28.6% (active) | inactive | inactive | inactive | 90% (active) |  |  |  |
| Cc1c(CCOC(=O)CC23CC4CC(CC(C4)C2)C3)sc[n+]1Cc1ccccc1 | inactive | inactive | inactive | inactive |  | inactive | inactive | inactive |  | inactive | inactive | inactive | 19.6% (active) | inactive | inactive | inactive | 96% (active) |  |  | 44.5% (active) |
